This is one part of the list. Activity calls are given as the source filed them.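 The calls were made as follows: active = growth rating at most 1 for wild type yeast while the TORC1 bypass strain still grows fully, rated 3; inactive = the rest.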

Drawing on PubChem BioAssay AID504456 (NMMLSC, 2011), this text covers growth rating (0-3) for 2 compounds.

A short description of the test: wild-type yeast growth inhibition sparing TORC1 bypass cells, mechanism study for yeast TOR pathway GFP screen, BY4741 wild type, TORC1 bypass strain (AID 504456). The conditions noted are these: S. cerevisiae BY4741 spot growth rating, 48-72 h, at 30 µM.
The mark [1] stands for this setting: TORC1 bypass strain growth rating.

For `Cc1ccc(-c2nn(C(C)(C)C)c3ncnc(N)c23)cc1`, the growth rating (0-3) reads like this: under setting [1], 3; (stronger effect = lower value) 3 (inactive).
As for `CN(C)CCCNc1nc(N)c([N+](=O)[O-])c(Nc2cccc(F)c2)n1`, the growth rating (0-3) was 3 under setting [1] and 3 (inactive) (stronger effect = lower value).
